ABHD5-PLIN5 inh: blocks binding of human ABHD5 to perilipin-5 | 360,000 compounds, 0.78% hits | inhibition, % at 4 µM | Q00G26+Q8WTS1 | Split G. princeps luciferase complementation, luminescence, 4 h;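 active = inhibition above the mean inhibition across every tested compound plus 3 SD, cut at about 22% in these data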;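 note: 0% = DMSO only wells and the 100% control is not disclosed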
MBD2 inh: inhibitors of human MBD2 binding to methylated oligonucleotide. Q9UBB5. TR-FRET. inhibition, % at 4.4 µM. 370,000 compounds, 0.31% hits; in the data active = inhibition above about 13%
rCAG binder: r(CAG) repeat RNA binding | 370,000 compounds, 1.3% hits | inhibition, % at 3 µM | TO-PRO-1 dye displacement fluorescence;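 active = inhibition above the plate cutoff, the mean of all test compounds on that plate plus 3 SD, cut at about 35% in these data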;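 note: 0% = DMSO alone and 100% = 100 µM mitoxantrone as full dye displacement; higher means more dye released from RNA so lower well fluorescence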
LEDGF integ inh: blocks HIV-1 LEDGF/p75-dependent DNA integration | inhibition, % at 3.7 µM | TR-FRET IN-LEDGF/p75 DNA integration, Eu/Cy5 | 370,000 compounds, 0.64% hits;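 active = inhibition above the screen-wide mean plus 3 SD, cut at about 13% in these data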;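 note: signal is the Cy5 over europium emission ratio at 671 and 618 nm; 0% = plate median of compound wells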
UHRF1 binding: UHRF1 methyl-DNA binding inhibition; 370,000 compounds, 0.75% hits; UHRF1 binding to methylated oligo, TR-FRET; inhibition, % at 4.4 µM; Q96T88; in the data active = inhibition above about 21%;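 note: UHRF1 SRA domain binding a hemimethylated CpG hairpin DNA probe; 0% = median of test compound wells and 100% = reference inhibitor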
PRMT1 inh: inhibitors of human PRMT1 | AID 652257 | inhibition, % at 2.79 µM | Q99873 | recombinant PRMT1, activity-based probe fluorescence polarization | 370,000 compounds, 1.3% hits;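 active = inhibition above about 21% made by adding two undisclosed values, limit read from the data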
Target sequence (Q99873 whole entry, looked up): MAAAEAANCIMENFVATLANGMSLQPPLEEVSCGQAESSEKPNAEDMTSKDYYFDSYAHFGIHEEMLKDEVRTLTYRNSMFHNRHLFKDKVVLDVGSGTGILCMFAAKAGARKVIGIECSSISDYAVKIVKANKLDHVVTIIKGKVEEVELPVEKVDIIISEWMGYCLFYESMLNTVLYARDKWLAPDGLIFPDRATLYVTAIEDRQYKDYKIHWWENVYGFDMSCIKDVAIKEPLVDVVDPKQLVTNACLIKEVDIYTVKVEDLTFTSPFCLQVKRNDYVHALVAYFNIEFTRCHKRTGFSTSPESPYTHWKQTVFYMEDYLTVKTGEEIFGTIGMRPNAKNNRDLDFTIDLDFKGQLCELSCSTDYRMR
rCAG bind conf: r(CAG) RNA repeat binding, confirmation. shares compounds with rCAG binder. TO-PRO-1 dye displacement fluorescence. inhibition, % at 3 µM. 4,300 compounds, 70% hits;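 active = inhibition above a per-plate cutoff, the mean inhibition of sample wells plus 3 SD, cut at about 35% in these data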;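 note: loss of TO-PRO-1 fluorescence as compound displaces dye from 1x1 AA loop RNA; 0% = DMSO only wells and 100% = 100 µM mitoxantrone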
DNA CAG counter: counter-screen for rCAG RNA binders: DNA CAG dye complex inhibitors. d(CAG) DNA oligo TO-PRO-1 dye displacement, fluorescence. 4,300 compounds, 94% hits. shares compounds with rCAG binder. inhibition, % at 3 µM;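 active = inhibition above its plate's cutoff, the mean test-well inhibition plus 3 SD, cut at about 4.8% in these data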;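 note: 0% = DNA dye mix with DMSO and 100% = 100 µM mitoxantrone; hits displace the dye from DNA and so lower well fluorescence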
dCAG dye DR: counter-screen for rCAG binders: inhibitors of DNA CAG TO-PRO-1 complex; DNA CAG/GTC duplex TO-PRO-1 dye displacement fluorescence; shares compounds with rCAG binder; AID 686960; IC50, µM; 250 compounds, 20% hits; in the data active = IC50 below about 10 µM
Starred values were filed as active, the others as inactive; i = inactive; x = no result shown. In the library only some 4.1% were active in any assay of this set; here they are far more common.

SMILES | ABHD5-PLIN5 inh | MBD2 inh | rCAG binder | LEDGF integ inh | UHRF1 binding | PRMT1 inh | rCAG bind conf | DNA CAG counter | others
CCc1cccc(OCC(=O)Nc2ccc(S(=O)(=O)Nc3onc(C)c3C)cc2)c1 | -4 | 1 | 37* | -4 | -1 | -1 | 31 | 7.1*
O=C(O)c1ccc(N/N=C/c2ccc(OC(=O)c3ccccc3Cl)cc2)cc1 | -2 | 0 | 81* | -1 | -2 | 5 | 68* | 28*
O=C(N/N=C/c1sc2ccccc2c1O)c1ccccc1 | -6 | x | x | x | x | x | x | x
CC(=O)Nc1ccc(OCC(C)CN2CCC(C(O)(c3ccccc3)c3ccccc3)CC2)cc1 (configuration not stated) | x | 2 | 3 | -1 | 0 | -3 | x | x
CCCCNC(=O)C[C@H]1C[C@@]2(C(=O)OC)C(=C[C@H](C(C)(C)C)O[C@@H]2C)N(Cc2ccccc2)C1=O | x | 3 | -2 | -1 | -2 | -1 | x | x
COC(=O)C1=C(C)N(Cc2cccc(C(F)(F)F)c2)C(=NCc2ccc(OC)cc2)NC1c1ccc(F)cc1 (configuration not stated) | x | 0 | 9 | 0 | 1 | -3 | x | x
Cc1sc(-n2c(C)cc(/C=C3\SC(=S)NC3=O)c2C)c(C#N)c1C | -9 | -4 | 69* | 2 | -5 | 2 | 76* | 35*
CCc1nnc(NS(=O)(=O)c2ccc(NC(=O)C(c3ccccc3)c3ccccc3)cc2)s1 | -10 | -2 | 84* | -2 | 0 | 1 | 72* | 34* | dCAG dye DR=9.2*
N#Cc1sc2nccc(Nc3ccccc3)c2c1N | -3 | -8 | 38* | 4 | -3 | 2 | 2 | 0
COc1cc(OC)cc(-c2c(C#Cc3ccsc3)c3cc(-c4cc(OC)c(OC)c(OC)c4)ccc3n2C)c1 | -8 | -3 | 8 | 2 | 2 | -1 | x | x
O=C(NN=Cc1ccc(O)cc1O)c1ccccc1NS(=O)(=O)c1cccs1 | 6 | -2 | 43* | -7 | -3 | 0 | 41* | 14*
CCN1C(=O)S/C(=C/c2c(OCc3ccc(C(=O)O)cc3)ccc3ccccc23)C1=O | 4 | 0 | 50* | 4 | -1 | 1 | 67* | 27*
Cc1ccc(S(=O)(=O)N2CC[C@@]3(Cc4ccccc4)Cc4ccccc4C[C@@H]23)cc1 | x | 2 | x | -7 | 1 | -1 | x | x
O=C1OC(c2ccccc2)=N/C1=C\C=C\c1ccccc1[N+](=O)[O-] | 1 | -6 | 12 | 2 | -2 | 1 | x | x
O=C(O)c1ccc(N2C(=O)CC(N3CCC(c4nc5ccccc5[nH]4)CC3)C2=O)cc1 (configuration not stated) | 4 | 0 | 2 | 1 | 0 | 9 | x | x
O=C(O)/C=C\c1cn(-c2ccccc2)nc1-c1cc2ccccc2o1 | -4 | 1 | 72* | -4 | 4 | 5 | 62* | 22*
N#Cc1c(NC(=O)C2CC=CCC2C(=O)O)sc2c1CCCCCC2 (configuration not stated) | -2 | -1 | 30 | 5 | 0 | 3 | x | x
C=CCN=C1NC(c2ccccc2C(F)(F)F)C(C(=O)OC)=C(C)N1Cc1ccc(C(F)(F)F)cc1 (configuration not stated) | x | -1 | 1 | 4 | 1 | -1 | x | x
O=C(Cc1cccc2ccccc12)Nc1cc(Cl)ccc1C(=O)O | -7 | 2 | 46* | 6 | 1 | 0 | 35* | 8.1*
Brc1ccc(-c2csc(NNC3=NCCCCC3)n2)cc1 | -11 | 0 | 6 | -2 | -3 | 12 | x | x
Cc1coc2c1C(=O)C(=O)c1c-2ccc2c1CCCC2(C)C | -20 | -2 | 43* | 7 | 0 | 17 | 23 | 13*
O=C(OCc1cn(Cc2ccc(C(F)(F)F)cc2)nn1)N1CCCC1 | x | -2 | 2 | -5 | 4 | 2 | x | x
CCN(CCCNc1cc2c(c(N)c1S(=O)(=O)O)C(=O)c1ccccc1C2=O)c1ccccc1 | 15 | 1 | 73* | -2 | 19 | 23* | 81* | 54*
Cc1cccc(OC[C@@H](O)CN2CCC(C(O)(c3ccccc3)c3ccccc3)CC2)c1 | x | -2 | 2 | -4 | 1 | 6 | x | x
CCOc1cc(C(c2c(C)[nH][nH]c2=O)c2c(C)[nH][nH]c2=O)ccc1OCc1ccc([N+](=O)[O-])cc1 | 0 | -8 | 39* | 3 | -9 | 5 | 42* | 14*
SMILES | ABHD5-PLIN5 inh | MBD2 inh | rCAG binder | LEDGF integ inh | UHRF1 binding | PRMT1 inh | rCAG bind conf | DNA CAG counter | others
COc1ccc2c(c1)[C@@]1(OCCC=C[C@H]1C)C(=O)N2Cc1ccccc1C(F)(F)F | x | 4 | -3 | 2 | 0 | 4 | x | x
CCOC(=O)C1=CC[C@@H](c2ccccc2)N(S(=O)(=O)c2ccc(C)cc2)[C@H]1c1ccc(C#N)cc1 | 2 | 2 | 8 | -1 | 16 | -5 | x | x
CCOC(=O)c1sc(N/N=C/c2cc(Br)c(O)c(OC)c2)nc1C | -8 | 1 | 48* | -4 | -1 | 6 | 38* | 17*
C/C=C1\NC(=O)[C@H](C)NC(=O)[C@@H](NC(=O)[C@@H](Cc2ccc(O)cc2)NC(=O)[C@@H](NC(=O)/C(C)=C/C)C(C)C)[C@@H](C)OC(=O)[C@H](CCCCc2ccc(O)cc2)NC(=O)[C@@H](CCC(=O)O)NC1=O | 1 | 1 | 36* | 7 | 1 | -6 | 34 | 6.7*
Cc1ccc(O)c(C=Nc2cc(C)ccc2O)c1 | -4 | x | x | x | x | x | x | x
Cc1ccc([C@@H]2CC=C(C(=O)O)[C@H](c3ccccc3)N2S(=O)(=O)c2ccccc2C)cc1 | -10 | 2 | 55* | 0 | -1 | 0 | 57* | 20*
C#CCNC(=O)C[C@H]1C[C@@]2(C(=O)OC)C(=C[C@H](C(C)C)O[C@@H]2C2CC2)N(Cc2ccc(Cl)cc2Cl)C1=O | x | -3 | 1 | 2 | 1 | -4 | x | x
CC(=O)c1sc(NS(=O)(=O)c2ccc(C)cc2)nc1C | 12 | 0 | 9 | 0 | 2 | -1 | x | x
O=C(O)c1cccc(NC(=O)c2ccc(Cl)c(S(=O)(=O)N3CCCCCC3)c2)c1 | 10 | 0 | 35* | -2 | -1 | 0 | 32 | 5.4*
CCOC(=O)Nc1ccc2c(c1)[C@]1(CC(=O)N(CC(C)C)C1c1ccccc1)C(=O)N2C (some centres not stated) | x | -2 | -2 | 0 | 2 | 1 | x | x
CC1(C(=O)NNC(=O)c2ccc(=O)oc2)CC1Br (configuration not stated) | -2 | -1 | 43* | 7 | 5 | 12 | 60* | 24* | dCAG dye DR=9.9*
CCCN(CCC)S(=O)(=O)c1ccc(C(=O)Nc2ccc(S(=O)(=O)Nc3nnc(CC)s3)cc2)cc1 | 1 | 2 | 80* | -5 | -1 | 3 | 84* | 54*
COc1ccc2c(c1)CCCN2C(=O)C1CCCN(S(=O)(=O)c2cccs2)C1 (configuration not stated) | x | 7 | 0 | 5 | -1 | -12 | x | x

Compound activity: PubChem, The Scripps Research Institute Molecular Screening Center
